One test relates to Staphylococcus aureus. To be noted: Concentration 32 ug.mL-1; ASSAY_TEST Inhibition of Bacterial Growth; detection method Absorption (OD600); MEDIA CAMHB; plate type 384well; NBS; CORNING #3640; time 18 hr.
For another test, the system named is Escherichia coli. The conditions noted are these: Concentration 32 ug.mL-1; ASSAY_TEST Inhibition of Bacterial Growth; detection method Absorption (OD600); MEDIA CAMHB; plate type 384well; NBS; CORNING #3640; time 18 hr.

The structures appear in SMILES notation. Measured potencies and affinities stand elsewhere.

With `CCOP(=O)(OCC)C(Cc1cn(Cc2cnc(C)nc2N)nn1)C(=O)O.O=C(O)C(F)(F)F` (configuration not stated), the figures for the Inhibition in the test on Staphylococcus aureus and in the test with Escherichia coli were 18.42% and -15.56%, respectively.

The record behind these values is ChEMBL document CHEMBL4513139, “CO-ADD screening of University of Strathclyde (UK) compounds”.
